A number with no mark means an inactive call. Inconclusive results are not listed. Entries that show only a call come without a potency. Calls of active or inactive are those of the source. Unless noted, calls come from the whole dose curve; as a rule, active = well fitted curve in the direction sought with a large enough effect in the repeat runs; inconclusive = weak or mixed curves; inactive = no such curve, though single readings can be large; an effect the other way counts as inactive or inconclusive.
How the values were obtained:
[1] = target: Progesterone receptor (Homo sapiens) (UniProt P06401); test: qHTS assay to identify small molecule agonists of the progesterone receptor (PR) signaling pathway (AID 1346784; calls by dose curve; note: nearly all actives have a fitted effect of over 30% in size)
Outline: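 Agonist qHTS: compounds pinned onto 3,000 PR-UAS-bla HEK 293T cells per well in charcoal-stripped serum medium, 16hr at 37C, then beta-lactamase activity measured by LiveBLAzer FRET fluorescence after 2 hours at room temperature.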

[2] = target: Progesterone receptor (Homo sapiens) (UniProt P06401); test: qHTS assay to identify small molecule antagonists of the progesterone receptor (PR) signaling pathway (AID 1346795; active = well fitted inhibition curve with a large enough effect in the signal ratio in the repeat runs, not every such curve was filed as active; the % refers to the signal ratio; note: potency is the fitted concentration of half-maximal effect)
Outline: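 Antagonist mode with agonist R5020 at 1 nM final and 16 hr incubation at 37C. Reporter was beta-lactamase driven by UAS in HEK293T (PR-UAS-bla), 2% charcoal-stripped serum; signal from LiveBLAzer FRET substrate, 2 hr at room temperature.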

[3] = qHTS assay to identify small molecule agonists of the progesterone receptor (PR) signaling pathway - cell viability counter screen (AID 1346799; calls by dose curve; note: nearly all actives have a fitted effect of over 45% in size)
Outline: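 Cytotoxicity measured by CellTiter-Glo luminescence (30 min, RT) in the same wells as the PR beta-lactamase agonist read. Those HEK293T cells had 16 h compound treatment at 37 C in 2% charcoal-stripped FBS medium.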

[4] = qHTS assay to identify small molecule antagonists of the TGF-beta/Smad signaling pathway - cell viability counter screen (AID 1346824); note: nearly all actives have a fitted effect of over 50% in size
Outline: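 Cytotoxicity counter-screen run in the same wells as the beta-lactamase Smad reporter read: CellTiter-Glo luminescence after 30 min at room temperature. HEK 293T SBE-bla cells had 5 hr compound exposure at 37 C with TGF-beta1 (0.25 ng/mL stock).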

[5] = qHTS assay to identify small molecule agonists of the TGF-beta/Smad signaling pathway - cell viability counter screen (AID 1346829); note: top concentration of the series differs between compounds; nearly all actives have a fitted effect of over 45% in size
Outline: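 Cytotoxicity counter screen: CellTiter-Glo luminescence (30 min, room temperature) measured in the SBE-bla HEK 293T reporter wells after 5 hr compound treatment at 37 C and the 2 hr substrate step.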

[6] = qHTS assay to identify small molecule agonists of the TGF-beta/Smad signaling pathway (AID 1346859; active = well fitted activation curve with a large enough effect in the signal ratio in the repeat runs, not every such curve was filed as active; the % refers to the signal ratio; note: series mostly up to about 77 µM)
Outline: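 Fluorescence (ex 405 nm; em 460 and 530 nm) was read 2 h after LiveBLAzer FRET substrate at RT. The preceding compound treatment of overnight-plated SBE-bla HEK293T cells lasted 5 h at 37 C.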

[7] = target: Thyrotropin-releasing hormone receptor (Homo sapiens) (UniProt P34981); test: qHTS assay to identify small molecule antagonists of the thyrotropin-releasing hormone receptor (TRHR) signaling pathway (AID 1346877; active = well fitted inhibition curve with a large enough effect in the repeat runs, not every such curve was filed as active; note: series mostly up to about 51 µM)
Outline: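 HEK293/TRHR cells, 18 h, 37 °C; Ca2+ dye 2 h; cpd 5 min RT; TRH 1 nM final; fluorescence read 3 min, 1 s intervals; 15 concs, triplicate.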

[8] = target: Thyrotropin-releasing hormone receptor (Homo sapiens) (UniProt P34981); test: qHTS assay to identify small molecule agonists of the thyrotropin-releasing hormone receptor (TRHR) signaling pathway (AID 1346891; calls by dose curve; note: series mostly up to about 58 µM)
Outline: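 Agonist-mode intracellular calcium readout: kinetic fluorescence over 3 min at 1 s intervals after compound addition to TRHR-HEK293 cells (18 h seeded, 2 h dye-loaded at 37 C). Fifteen concentrations, triplicates.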

[9] = Human pregnane X receptor (PXR) small molecule agonists, qHTS cell viability counter screen (AID 1346977); note: nearly all actives have a fitted effect of over 50% in size; note: potency is the fitted concentration of half-maximal effect
Outline: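 Same-well viability read: CellTiter-Fluor added after 23 hr compound exposure, fluorescence measured 1 hr later. Cells were PXR-Luc HepG2 seeded at 2,000/well in 5% charcoal-stripped FBS medium, rested 5 hr before dosing at 37 C.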

[10] = Caspase-3/7 induction in HepG2 cells by small molecules, qHTS assay (AID 1346978); note: nearly all actives have a fitted effect of over 15% in size
Outline: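 Caspase-3/7 induction was measured by Caspase-Glo 3/7 luminescence (30 min, room temperature) after a 17 hr compound exposure of wild-type HepG2 cells seeded at 2,000 per well and pre-incubated 5 hr.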

[11] = Caspase-3/7 induction in CHO-K1 cells by small molecules, qHTS cell viability counter screen (AID 1346979); note: nearly all actives have a fitted effect of over 35% in size; note: potency is the fitted concentration of half-maximal effect
Outline: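 Cytotoxicity counter screen: CellTiter-Fluor added to compound-treated wild-type CHO-K1 cells at 16 h (37C, 5% CO2), fluorescence measured 1 h later; same wells as caspase-3/7 measurement.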

[12] = Caspase-3/7 induction in CHO-K1 cells by small molecules, qHTS assay (AID 1346980); note: nearly all actives have a fitted effect of over 15% in size
Outline: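 Luminescent Caspase-Glo 3/7 read (30min, room temperature) quantified apoptosis induction. Cells were wild-type CHO-K1, treated with compound for 17hr at 37 C and 5% CO2.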

[13] = Caspase-3/7 induction in HepG2 cells by small molecules, qHTS cell viability counter screen (AID 1346981); note: nearly all actives have a fitted effect of over 30% in size; note: potency is the fitted concentration of half-maximal effect
Outline: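 Fluorescence read-out of live-cell protease activity (CellTiter-Fluor) after 1 hr with reagent. This was measured in the same wells as the caspase-3/7 luminescence, on HepG2 cells exposed to DMSO-dissolved compounds for 16 hr at 37 C.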

[14] = target: Cytochrome P450 2D6 (Homo sapiens) (UniProt P10635); test: Cytochrome P450 Family 2 Subfamily D Member 6 (CYP2D6) small molecule antagonists: luciferase reporter qHTS assay (AID 1671196); note: nearly all actives have a fitted effect of over 50% in size; note: potency is the fitted concentration of half-maximal effect
Outline: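 Luminogenic proluciferin substrate, CYP2D6 enzyme; 10 min RT preincubation with compound, NADPH regeneration system added, 1 h RT. Stop/detection reagent, 20 min RT, luminescence read (RLU). Signal proportional to CYP activity.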

[15] = target: Cytochrome P450 2C19 (Homo sapiens) (UniProt P33261); test: Cytochrome P450 Family 2 Subfamily C Member 19 (CYP2C19) small molecule antagonists: luciferase reporter qHTS assay (AID 1671197); note: nearly all actives have a fitted effect of over 65% in size; note: potency is the fitted concentration of half-maximal effect
Outline: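 Luminescent readout of CYP2C19 activity: luciferin product detected 20 min after adding detection reagent. Before that, compound and enzyme-substrate mix preincubated 10 min at room temperature; NADPH-regenerating system started a 1 h, 37C reaction. Ketoconazole as positive control.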

[16] = target: Cytochrome P450 2C9 (Homo sapiens) (UniProt P11712); test: Cytochrome P450 Family 2 Subfamily C Member 9 (CYP2C9) small molecule antagonists: luciferase reporter qHTS assay (AID 1671198); note: nearly all actives have a fitted effect of over 50% in size; note: potency is the fitted concentration of half-maximal effect
Outline: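 Enzyme-substrate mix preincubated with compound 10 min at room temperature; reaction started with NADPH regeneration solution, 1 h 37C. Luminescent luciferin product read after 20 min detection reagent.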

[17] = target: Nuclear receptor subfamily 1 group I member 2 (Homo sapiens) (UniProt O75469); test: Human pregnane X receptor (PXR) small molecule agonists, qHTS assay (AID 1346982); note: nearly all actives have a fitted effect of over 35% in size; note: potency is the fitted concentration of half-maximal effect
Outline: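 HepG2 PXR-Luc reporter line, 5% charcoal-stripped FBS; 5 hr pre-incubation, compound (DMSO) 24 hr at 37 C/5% CO2; ONE-Glo 30 min RT; luminescence read-out.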

[18] = target: Nuclear receptor subfamily 1 group I member 2 (Rattus norvegicus) (UniProt Q9R1A7); test: Rat pregnane X receptor (rPXR) activation by small molecules, qHTS assay (AID 1346983); details: rPXR luciferase reporter cells, One-Glo luminescence, 24 h; max activation: active compounds read high; note: nearly all actives have a fitted effect of over 20% in size
Outline: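 Luminescent readout (One-Glo luciferase, 30 min room temperature) followed 24 hr compound treatment at 37 C of rPXR cells plated 2,000 per well and preincubated 5hr; qHTS format with compounds delivered in DMSO.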

[19] = target: Nuclear receptor subfamily 1 group I member 2 (Homo sapiens) (UniProt O75469); test: CYP3A4 induction through human pregnane X receptor (PXR) by small molecules, qHTS assay (AID 1346984); note: nearly all actives have a fitted effect of over 40% in size
Outline: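 HepG2-derived DPX-2 line carrying PXR plus a CYP3A4-promoter luciferase reporter; cells plated 5 hr, compound-exposed 24 hr at 37C. CYP3A4 activity probed with 3uM (final) Luciferin-IPA for 3hr, then luciferase read after One-Glo.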

[20] = qHTS assay to identify small molecule antagonists of the progesterone receptor (PR) signaling pathway - cell viability counter screen (AID 1346798)
Outline: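 Cytotoxicity read as CellTiter-Glo luminescence (30 min, room temperature) in the same wells as the beta-lactamase readout. HEK293T PR-UAS-bla cells in charcoal-stripped 2% FBS received compound and R5020, then 16 h at 37C, 5% CO2.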

Chain of Cytochrome P450 2C9 (Homo sapiens) (P11712 whole entry, looked up): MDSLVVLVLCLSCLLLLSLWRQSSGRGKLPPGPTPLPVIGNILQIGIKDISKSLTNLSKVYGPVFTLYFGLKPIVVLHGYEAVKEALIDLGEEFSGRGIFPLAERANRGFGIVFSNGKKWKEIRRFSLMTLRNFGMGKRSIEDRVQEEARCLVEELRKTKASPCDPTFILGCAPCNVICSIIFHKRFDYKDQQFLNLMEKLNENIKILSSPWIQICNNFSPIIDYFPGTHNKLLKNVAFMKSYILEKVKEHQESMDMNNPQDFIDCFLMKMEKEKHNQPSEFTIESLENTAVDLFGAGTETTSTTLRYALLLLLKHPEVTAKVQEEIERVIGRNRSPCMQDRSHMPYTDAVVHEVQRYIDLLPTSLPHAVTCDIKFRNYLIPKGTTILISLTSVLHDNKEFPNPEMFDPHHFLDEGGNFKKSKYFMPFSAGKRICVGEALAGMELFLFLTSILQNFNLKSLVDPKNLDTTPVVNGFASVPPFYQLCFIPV
Chain of Cytochrome P450 2D6 (Homo sapiens) (P10635 whole entry, looked up): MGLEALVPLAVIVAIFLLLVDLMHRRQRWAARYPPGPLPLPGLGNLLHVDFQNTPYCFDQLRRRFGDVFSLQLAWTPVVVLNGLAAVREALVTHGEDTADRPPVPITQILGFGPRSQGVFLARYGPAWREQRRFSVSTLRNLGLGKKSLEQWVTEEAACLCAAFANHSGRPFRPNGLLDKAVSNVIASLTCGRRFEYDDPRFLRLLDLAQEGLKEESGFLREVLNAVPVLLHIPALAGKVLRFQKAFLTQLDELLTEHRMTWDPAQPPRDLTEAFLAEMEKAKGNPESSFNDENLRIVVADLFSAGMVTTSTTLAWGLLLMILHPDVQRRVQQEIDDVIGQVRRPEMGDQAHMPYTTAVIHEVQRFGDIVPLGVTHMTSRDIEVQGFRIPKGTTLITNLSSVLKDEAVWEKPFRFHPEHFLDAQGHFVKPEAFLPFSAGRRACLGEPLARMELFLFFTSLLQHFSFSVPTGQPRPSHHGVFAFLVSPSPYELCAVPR
Chain of Nuclear receptor subfamily 1 group I member 2 (Homo sapiens) (O75469 whole entry, looked up): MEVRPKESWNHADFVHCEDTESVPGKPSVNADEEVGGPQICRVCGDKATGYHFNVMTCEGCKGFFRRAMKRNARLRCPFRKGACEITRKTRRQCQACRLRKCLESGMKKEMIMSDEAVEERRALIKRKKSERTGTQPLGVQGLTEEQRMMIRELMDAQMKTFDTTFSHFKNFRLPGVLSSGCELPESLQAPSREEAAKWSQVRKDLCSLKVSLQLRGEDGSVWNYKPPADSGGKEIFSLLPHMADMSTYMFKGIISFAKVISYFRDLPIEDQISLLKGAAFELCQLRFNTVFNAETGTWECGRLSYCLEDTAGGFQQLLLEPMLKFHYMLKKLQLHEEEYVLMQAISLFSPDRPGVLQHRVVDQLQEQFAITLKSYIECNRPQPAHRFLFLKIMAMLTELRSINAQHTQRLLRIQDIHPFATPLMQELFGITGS
Chain of Progesterone receptor (Homo sapiens) (P06401 whole entry, looked up): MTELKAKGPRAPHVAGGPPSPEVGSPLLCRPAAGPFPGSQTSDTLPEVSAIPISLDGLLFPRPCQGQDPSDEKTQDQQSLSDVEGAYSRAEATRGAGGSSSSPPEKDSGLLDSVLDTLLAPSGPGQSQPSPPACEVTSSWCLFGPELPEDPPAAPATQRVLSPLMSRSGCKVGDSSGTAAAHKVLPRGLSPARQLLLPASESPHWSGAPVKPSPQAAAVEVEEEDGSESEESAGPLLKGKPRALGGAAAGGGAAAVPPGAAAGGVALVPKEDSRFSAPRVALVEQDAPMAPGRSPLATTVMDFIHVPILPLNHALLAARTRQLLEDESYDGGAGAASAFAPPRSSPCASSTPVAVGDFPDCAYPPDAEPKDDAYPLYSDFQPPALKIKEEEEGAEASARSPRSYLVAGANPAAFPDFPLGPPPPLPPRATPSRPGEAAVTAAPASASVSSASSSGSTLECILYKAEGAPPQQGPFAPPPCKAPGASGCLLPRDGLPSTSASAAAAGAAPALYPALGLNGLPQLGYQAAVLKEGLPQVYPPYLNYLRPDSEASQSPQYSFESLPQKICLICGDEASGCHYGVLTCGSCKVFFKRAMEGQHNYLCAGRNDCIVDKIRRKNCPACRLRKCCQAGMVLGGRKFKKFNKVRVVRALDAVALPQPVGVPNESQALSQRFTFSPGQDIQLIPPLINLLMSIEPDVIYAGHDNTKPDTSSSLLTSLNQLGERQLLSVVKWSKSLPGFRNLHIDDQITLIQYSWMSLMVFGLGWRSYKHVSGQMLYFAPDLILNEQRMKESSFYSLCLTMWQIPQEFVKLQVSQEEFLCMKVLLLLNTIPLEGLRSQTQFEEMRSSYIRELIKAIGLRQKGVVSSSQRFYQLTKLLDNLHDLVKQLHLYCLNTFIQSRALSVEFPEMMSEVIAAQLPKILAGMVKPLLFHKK
Chain of Cytochrome P450 2C19 (Homo sapiens) (P33261 whole entry, looked up): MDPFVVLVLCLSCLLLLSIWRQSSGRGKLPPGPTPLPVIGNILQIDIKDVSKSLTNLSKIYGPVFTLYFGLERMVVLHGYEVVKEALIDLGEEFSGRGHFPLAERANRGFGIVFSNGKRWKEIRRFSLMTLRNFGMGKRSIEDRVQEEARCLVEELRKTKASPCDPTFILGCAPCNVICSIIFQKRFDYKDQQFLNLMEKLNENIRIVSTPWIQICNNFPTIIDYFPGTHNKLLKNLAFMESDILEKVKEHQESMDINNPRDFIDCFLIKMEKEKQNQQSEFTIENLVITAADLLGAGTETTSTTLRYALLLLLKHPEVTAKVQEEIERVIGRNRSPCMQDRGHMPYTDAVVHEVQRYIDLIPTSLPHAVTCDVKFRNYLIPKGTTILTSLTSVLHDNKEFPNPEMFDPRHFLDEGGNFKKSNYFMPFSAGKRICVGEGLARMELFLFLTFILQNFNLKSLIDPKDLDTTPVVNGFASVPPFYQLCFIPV
Chain of Thyrotropin-releasing hormone receptor (Homo sapiens) (P34981 whole entry, looked up): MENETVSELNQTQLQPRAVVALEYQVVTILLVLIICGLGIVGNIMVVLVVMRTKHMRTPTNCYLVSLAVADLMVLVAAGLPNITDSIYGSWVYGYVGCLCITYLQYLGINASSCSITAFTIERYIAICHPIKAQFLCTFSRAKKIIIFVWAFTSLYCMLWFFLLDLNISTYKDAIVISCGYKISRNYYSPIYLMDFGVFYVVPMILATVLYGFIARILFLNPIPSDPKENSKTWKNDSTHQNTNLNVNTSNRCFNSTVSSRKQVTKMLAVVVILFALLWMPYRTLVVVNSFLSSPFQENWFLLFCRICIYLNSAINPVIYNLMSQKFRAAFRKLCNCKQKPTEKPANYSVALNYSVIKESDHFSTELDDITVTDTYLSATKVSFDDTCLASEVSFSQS
Chain of Nuclear receptor subfamily 1 group I member 2 (Rattus norvegicus) (Q9R1A7 whole entry, looked up): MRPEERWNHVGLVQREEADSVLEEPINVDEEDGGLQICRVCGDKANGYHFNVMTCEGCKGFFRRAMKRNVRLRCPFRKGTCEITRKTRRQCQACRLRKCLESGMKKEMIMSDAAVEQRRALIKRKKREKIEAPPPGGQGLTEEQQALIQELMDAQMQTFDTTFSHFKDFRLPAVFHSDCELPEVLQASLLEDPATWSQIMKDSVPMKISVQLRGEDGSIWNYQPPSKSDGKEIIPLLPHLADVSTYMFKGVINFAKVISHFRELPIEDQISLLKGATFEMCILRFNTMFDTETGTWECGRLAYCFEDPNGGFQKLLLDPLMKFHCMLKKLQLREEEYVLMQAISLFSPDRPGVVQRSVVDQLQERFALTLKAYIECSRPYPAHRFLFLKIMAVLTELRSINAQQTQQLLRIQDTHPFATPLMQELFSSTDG

Row | Structure (SMILES) | outcome [1] | Potency [2] | Potency [3] | Potency [4] | Potency [5] | Potency [6] | Potency [7] | Potency [8] | Potency [9] | Potency [10] | Potency [11] | Potency [12] | Potency [13] | Potency [14] | Potency [15] | Potency [16] | Potency [17] | max activation [18] | Potency [19] | Potency [20]
1 | CCCCCCCCCCc1ccccc1 | inactive | inactive | inactive | inactive | inactive | inactive | inactive | inactive | inactive | inactive | inactive | inactive | inactive | inactive | inactive | inactive | – | – | – | –
2 | O=c1cccc[nH]1 | inactive | inactive | inactive | inactive | inactive | inactive | inactive | inactive | inactive | inactive | – | inactive | inactive | inactive | – | inactive | inactive | – | – | –
3 | C[C@@]12C(=O)OC(=O)[C@]1(C)C1CCC2O1 | inactive | 4.73 µM (active) | – | – | inactive | inactive | inactive | inactive | 0.266 µM (active) | – | 10.6 µM (active) | – | 2.98 µM (active) | inactive | inactive | inactive | 1.06 µM (active) | -13% | inactive | –
4 | CCC1CCCCC1 | inactive | – | inactive | inactive | inactive | inactive | inactive | inactive | inactive | inactive | inactive | inactive | inactive | – | inactive | inactive | inactive | – | – | inactive
5 | CO[C@H]1C=CO[C@@]2(C)Oc3c(C)c(O)c4c(O)c(cc(O)c4c3C2=O)NC(=O)/C(C)=C\C=C/[C@H](C)[C@H](O)[C@@H](C)[C@@H](O)[C@@H](C)[C@H](OC(C)=O)[C@@H]1C | inactive | inactive | inactive | inactive | inactive | inactive | inactive | inactive | 48.9 µM (active) | inactive | 19.5 µM (active) | inactive | 61.6 µM (active) | 35.8 µM (active) | 20.2 µM (active) | 10.1 µM (active) | 7.75 µM (active) | -1.49% | inactive | –
6 | CCC(C)c1ccccc1 (centres undefined) | inactive | inactive | inactive | inactive | inactive | inactive | inactive | inactive | inactive | inactive | inactive | inactive | – | inactive | inactive | inactive | inactive | – | – | –
7 | CCC(C)(C)c1cc(O)c(C(C)(C)CC)cc1O | inactive | inactive | – | inactive | inactive | – | – | inactive | inactive | inactive | – | inactive | – | – | 31.7 µM (active) | 63.3 µM (active) | 30.6 µM (active) | – | – | inactive

Source: PubChem BioAssay (Tox21)
